The panel holds about 83,000 compounds, 20% with a hit somewhere; the sample as a whole holds those more often.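 Each cell line was grown in a 96-well plate and treated with one concentration of compound for 48 hours. Values below 10 were considered active.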 A number with no mark means an inactive call. The source made the active and inactive calls.

Holding throughout (assay): NCI-60 one-dose screen, 48 h (100 = growth as untreated, 0 = no growth, -100 = all killed)
Holding throughout (details): 10 µM unless noted

Experiment [1] concerns K-562 leukemia.
Experiment [2] has as its system MALME-3M melanoma.
The subject of experiment [3] is MDA-MB-231 breast.
In experiment [4] the test system is RXF 393 renal.
In experiment [5] the test system is SF-268 CNS.
Experiment [6] has as its system SF-295 CNS.
For experiment [7], the system named is SF-539 CNS.
Experiment [8] has as its system UACC-257 melanoma.
The subject of experiment [9] is M14 melanoma.
Experiment [10] has as its system HCT-15 colon.
In experiment [11] the test system is HT29 colon.
For experiment [12], the system named is SNB-75 CNS.
The subject of experiment [13] is SNB-19 CNS.
Experiment [14] relates to U251 CNS.
Experiment [15] deals with PC-3 prostate.
For experiment [16], the system named is SK-MEL-5 melanoma.
Experiment [17] deals with UACC-62 melanoma.
The test system of experiment [18] is SK-MEL-28 melanoma.
The test system of experiment [19] is SK-MEL-2 melanoma.
Experiment [20] concerns LOX IMVI melanoma.

As for `O=C1NC(=C(Cl)Cl)/C(=N/S(=O)(=O)N2CCCCC2CC2(C(F)(F)F)N=N2)N1` (stereo not given), the growth is 2.72% (active) in [1]; -71% (active) in experiment [2]; -21.4% (active) in experiment [3]; -28.8% (active) in experiment [4]; 49.3% in [5]; 99.3% in experiment [6]. The growth in experiment [7] was -22% (active); in experiment [8] it was 82.6%; in experiment [9], 24.4%; in experiment [10] it was -67.3% (active); in experiment [11] it was -25.7% (active); in experiment [12], 101%. Besides, the growth in [13] was 40.8%; in experiment [14], -1.13% (active); in experiment [15], 60.5%; in experiment [16], 95.3%; in experiment [17], 38.4%; in experiment [18], 7.84% (active). For the same compound, in experiment [19], the growth is -4.45% (active).

In the case of `COc1cc(OC)c(S(=O)(=O)NNC(=O)c2ccncc2)cc1C(=O)/C=C/c1ccc(C)cc1`, the growth in [1] is 27.3%; in experiment [2], 95.5%; in experiment [3], 67.4%; in experiment [4] it was 82.9%; in experiment [5], 60.9%; in [6], 107%. In addition, the growth in experiment [7] is 65.3%; in experiment [8] it was 99.6%; in experiment [9], 56.4%; in [10] it was 85.3%; in experiment [11], 95.1%; in experiment [12], 73%. For the same compound, the growth in experiment [13] was 66.7%; in experiment [14] it was 68.1%; in [15] it was 45.9%; in experiment [16] it was 94.2%; in experiment [17], 76.2%; in experiment [18], 104%.

`COc1cc(N=Cc2sc(Nc3nccs3)nc2O)cc(OC)c1OC`: the growth in [1] was 84.4%; in experiment [2], 79.2%; in [3], 79.1%; in [4], 99.5%; in experiment [5] it was 78.8%; in experiment [6], 69.9%. Moreover, the growth in [7] was 90.5%; in experiment [8] it was 92.6%; in experiment [9], 79.9%; in experiment [10], 71.4%; in experiment [11], 109%; in [12] it was 73.6%. The growth is 78.2% in experiment [13]; 84.7% in [14]; 80.9% in experiment [15]; 87.6% in [16]; 75.5% in [17]; 84.2% in experiment [18]. Moreover, the growth in experiment [19] was 74%.

With `NS(=O)(=O)c1ccc(Nc2nc(Nc3ccccc3)nc(-n3nc(-c4ccccc4)cc3-c3ccccc3)n2)cc1`, the growth in experiment [1] is 11.5%; in experiment [2], 60%; in [3], 37%; in [4], 22.8%; in experiment [5], 37.8%; in experiment [6] it was 34.3%. The growth is 37.2% in experiment [7]; 59.6% in experiment [8]; 26.5% in [9]; 18.3% in [10]; 4.52% (active) in [11]; 56.4% in [12]. Besides, the growth in [13] was 50.1%; in [14] it was 33.3%; in experiment [15], 26.7%; in [16], 39.2%; in experiment [17], 54.8%; in experiment [18], 54.6%.

In the case of `Cc1sc2c(c1C)c(=O)nc1c(-c3nc(-c4ccc(F)cc4)no3)n[nH]n12`, the growth was 103% in experiment [1]; 96.6% in experiment [2]; 95.5% in [3]; 120% in [4]; 103% in experiment [5]; 98.4% in experiment [6]. The growth in [7] is 93.7%; in experiment [8], 105%; in experiment [9] it was 107%; in experiment [10], 92.5%; in experiment [11], 110%; in [12], 85.7%. Moreover, the growth in [13] is 101%; in [14], 102%; in [15], 89.6%; in [16], 107%; in [17], 97.8%; in experiment [20] it was 93.7%. The growth is 115% in experiment [18] and 113% in [19].

Take `C=C1CC[C@H]2[C@@](C)(CCC3OC(c4ccc(OCc5cn(C6CC(OC(C)=O)C(OC(C)=O)C(COC(C)=O)O6)nn5)cc4)OC[C@]32C)[C@@H]1/C=C/C1=CCOC1=O` (stereo not given in full): the growth in experiment [1] was 38.8%; in experiment [2] it was 58%; in [3], 77.9%; in experiment [4], 103%; in experiment [5], 90.3%; in experiment [6] it was 61%. The growth in experiment [7] is 84.8%; in [8] it was 61.6%; in experiment [9], 93.9%; in experiment [10], 77.2%; in experiment [11] it was 84.1%; in experiment [12] it was 94.8%. Besides, the growth in experiment [13] is 88.3%; in [14], 92.9%; in experiment [15], 62%; in experiment [16] it was 0.123% (active); in experiment [17], 70.5%; in [18] it was 100%. The growth in experiment [19] was 100%.

With `C#Cc1nc(C2=C(C)C(=O)/C(=N/OC(C)=O)C2)cs1`, the growth in experiment [1] is 84%; in [2] it was 86.1%; in experiment [3], 30.3%; in experiment [4] it was 85.1%; in [5], 82.2%; in experiment [6], 56.1%. Besides, the growth is 58.4% in experiment [7]; 86.5% in experiment [8]; 85.2% in experiment [9]; 88.1% in [10]; 115% in experiment [11]; -46.3% (active) in [12]. Besides, the growth in experiment [13] is 96.2%; in experiment [14], 98.1%; in experiment [15] it was 94.3%; in [16], 97.3%; in experiment [17], 80.3%; in [18] it was 107%.

For `COc1ccc(/C=N/NC(=O)c2[nH]c3ccc(Br)cc3c2-c2ccccc2)o1`, the growth in [1] was 12.1%; in experiment [2] it was 51.5%; in experiment [3], -5.34% (active); in experiment [4], 50.9%; in experiment [5] it was 38.6%; in experiment [6], 16.6%. Further, the growth was -17.4% (active) in experiment [7]; 54.1% in [8]; -1.43% (active) in experiment [9]; 10.7% in experiment [10]; -26.9% (active) in experiment [11]; 50.3% in [12]. In addition, the growth was 30.8% in [13]; 19.5% in experiment [14]; 22.6% in [15]; -29% (active) in [16]; 43.7% in [17]; 63.3% in [18]. For the same compound, the growth in experiment [19] was -13% (active).
